Read-out in experiment [1]: Tumor necrosis factor (Homo sapiens) (UniProt P01375)
Briefly: BSK_BT_xTNFa: BioMAP Diversity Plus: BT Assay for Tumor necrosis factor alpha (TNF-alpha) Biomarker Activity (AID 2284230). To be noted: primary human B cells with PBMC. Summed up: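 Endpoint derived in the positive direction versus DMSO vehicle. Cells: B cells together with PBMC, exposed 24 h before TNF-alpha in the medium was read on the Luminex xMAP platform.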

Read-out in experiment [2]: Vascular cell adhesion molecule 1 (VCAM1), VCAM1 (gene 7412)
Briefly: BSK_MyoF_VCAM1: BioMAP Diversity Plus: MyoF Assay for Vascular cell adhesion molecule 1 (VCAM1) Biomarker Activity (AID 2284231). To be noted: primary human lung fibroblasts. In a few lines: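 Primary human lung fibroblasts were dosed with test chemical for 24 h, then cell-surface VCAM-1 was measured by ELISA. Activity was fitted in the positive direction against DMSO as negative control and baseline.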

Read-out in experiment [3]: Collagen I, COL1A1 (gene 1277)
Briefly: BSK_MyoF_CollagenI: BioMAP Diversity Plus: MyoF Assay for Collagen I Biomarker Activity (AID 2284238). To be noted: primary human lung fibroblasts. Summed up:
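Human lung fibroblasts were exposed to test chemical for 24 h, then Collagen I was quantified by ELISA. Activity was fitted in the increasing direction against DMSO as the negative control and baseline.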

Read-out in experiment [4]: Collagen III, COL3A1 (gene 1281)
Briefly: BSK_MyoF_CollagenIII: BioMAP Diversity Plus: MyoF Assay for Collagen III Biomarker Activity (AID 2284239). To be noted: primary human lung fibroblasts. In a few lines: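 Human lung fibroblasts were dosed with chemicals and, 24 hours later, collagen III was measured by ELISA. Activity was fitted in the positive direction against the DMSO negative-control baseline.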

Read-out in experiment [5]: Interleukin 17F (IL17F), IL17F (gene 112744)
Briefly: BSK_BT_xIL17F: BioMAP Diversity Plus: BT Assay for Interleukin 17F (IL17F) Biomarker Activity (AID 2284243). To be noted: primary human B cells with PBMC. In a few lines:
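B cell/PBMC co-culture (human primary), 24 h compound exposure; sIL-17F by Luminex xMAP; gain-of-signal fit vs DMSO baseline.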

Read-out in experiment [6]: Actin alpha 1 (ACTA1), ACTA1 (gene 58)
Briefly: BSK_MyoF_ACTA1: BioMAP Diversity Plus: MyoF Assay for Actin alpha 1 (ACTA1) Biomarker Activity (AID 2284244). To be noted: primary human lung fibroblasts. In a few lines:
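Human lung fibroblast (MyoF system) cultures dosed with test chemical; alpha-SMA measured by ELISA 24 h after dosing, normalized to DMSO control. Cytotoxicity tracked in parallel cultures by SRB total-protein staining.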

Read-out in experiment [7]: Interleukin 2 (IL2), IL2 (gene 3558)
Briefly: BSK_BT_xIL2: BioMAP Diversity Plus: BT Assay for Interleukin 2 (IL2) Biomarker Activity (AID 2284245). To be noted: primary human B cells with PBMC. Summed up:
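Human B cell plus PBMC co-culture, 24 h after chemical dosing; secreted IL-2 quantified by Luminex xMAP multiplex, fitted for signal gain against DMSO baseline.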

Read-out in experiment [8]: Basic fibroblast growth factor (bFGF), FGF2 (gene 2247)
Briefly: BSK_MyoF_bFGF: BioMAP Diversity Plus: MyoF Assay for Basic fibroblast growth factor (bFGF) Biomarker Activity (AID 2284246). To be noted: primary human lung fibroblasts. In a few lines:
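Human lung fibroblast cultures were dosed and measured 24 h later in 96-well format. bFGF biomarker levels quantified by ELISA, with activity fitted in the positive direction against DMSO.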

Read-out in experiment [9]: Collagen IV, COL4A1 (gene 1282)
Briefly: BSK_MyoF_CollagenIV: BioMAP Diversity Plus: MyoF Assay for Collagen IV Biomarker Activity (AID 2284247). To be noted: primary human lung fibroblasts. In a few lines:
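Primary human lung fibroblasts (MyoF system) dosed 24 h; Collagen IV measured by ELISA. Activity fitted in positive direction against DMSO; cytotoxicity tracked by SRB total-protein staining in parallel cultures.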

Experiment [10] in a line: CCTE_Mundy_HCI_Cortical_NOG_NeuronCount: CCTE's Neurite Outgrowth Assay in rat cortical cells for Neuron Count, Mundy Lab (AID 2284236; active means hit-call score of the fitted dose curve at least 0.9, where 1 is the maximum;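 further: neurons counted by imaging betaIII-tubulin and Hoechst stained cortical cells; cells exposed to compound for about 48 hours before fixation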). In a few lines:
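Read-out: neuron number by high-content imaging of betaIII-tubulin (Alexa Fluor-488) and Hoechst-labelled rat primary cortical cells.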

Experiment [11] is described as follows: CCTE_Mundy_HCI_Cortical_NOG_BPCount: CCTE's Neurite Outgrowth Assay in rat cortical cells for Branch Point Count, Mundy Lab (AID 2284237).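 On AC50: branch points counted about two days after chemical exposure.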 Summed up: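 Measured 50.33 h after dosing, this morphology endpoint uses rat primary cortical cultures labelled for betaIII-tubulin. Branch points are quantified by high-content imaging, with DMSO as negative control and baseline.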

Experiment [12] in a line: CCTE_Mundy_HCI_hNP1_Casp3_7: CCTE's Caspase-Glo 3/7 Assay in human neuroprogenitor cells for Apoptosis, Mundy Lab (AID 2284240). In a few lines: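 Neuroepithelial-lineage stem cells from WA09 embryonic cells were treated with chemicals after 40–44 h of culture. Twenty-four hours later, caspase-3/7 activation was detected luminescently after a 30 min room-temperature reagent step, with DMSO as baseline.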

Experiment [13] in a line: CCTE_Mundy_HCI_hNP1_CellTiter: CCTE's Cell Titer-Glo 2 Assay in human neuroprogenitor cells for Viability, Mundy Lab (AID 2284241; active means hit-call score of the fitted dose curve at least 0.9, where 1 is the maximum;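 on AC50: a hit is a drop in ATP luminescence versus DMSO meaning reduced viability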). Summed up: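 Measures ATP content in human neural progenitors derived from WA09 embryonic cells. Read-out at 26.5 hours after dosing, with DMSO serving as the negative control and baseline.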
In general terms: In ATP-based viability assays light output follows the ATP content of the culture.

A short description of experiment [14]: CCTE_Mundy_HCI_Cortical_Synap_Neur_Matur_NeuronCount: CCTE's Synaptogenesis and Neurite Maturation Assay in rat cortical cells for Neuron Count, Mundy Lab (AID 2284242; active means hit-call score of the fitted dose curve at least 0.9, where 1 is the maximum;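 on AC50: hits reduce neuron count versus DMSO baseline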). Summed up: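 Rat primary cortical cells, AraC added at DIV 5, dosed with media change from DIV 7 to DIV 12. Fixed, Hoechst-stained and immunolabelled for MAP2 and synaptophysin; neuron number counted by high-content imaging, loss fitted versus DMSO.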

Read-out in experiment [15]: Monokine induced gamma interferon (MIG), CXCL9 (gene 4283)
Briefly: BSK_KF3CT_MIG: BioMAP Diversity Plus: KF3CT Assay for Monokine induced gamma interferon (MIG) Biomarker Activity (AID 2284248). To be noted: primary human keratinocytes with fibroblasts. In a few lines:
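Human keratinocyte plus foreskin fibroblast primary co-culture dosed with test chemical for 24 h; MIG level measured by ELISA and fitted in the positive direction against DMSO as baseline.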

Read-out in experiment [16]: Collagen I, COL1A1 (gene 1277)
Briefly: BSK_hDFCGF_CollagenI: BioMAP Diversity Plus: hDFCGF Assay for Collagen I Biomarker Activity (AID 2284250). To be noted: primary human foreskin fibroblasts. In a few lines:
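Primary human foreskin fibroblasts exposed to chemical for 24 h; Collagen I levels measured by ELISA. Cytotoxicity checked by SRB total-protein staining in parallel cultures.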

The nature of experiment [17]: UKN2_HCS_IMR90_cell_viability: Viability Assessment in the University of Konstanz (UKN) Leist Lab Neural Crest Cell Migration Assay in human induced IMR90 Pluripotent Stem Cells (UKN2) (AID 2284233).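 Further: viability of neural crest cells differentiated from IMR90 iPSC measured by calcein-AM fluorescence imaging; cells exposed to compound for 24 h after a 24 h migration phase.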 In a few lines:
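iPSC-derived (IMR90) neural crest cells seeded around silicone stoppers on PLO/laminin/fibronectin; after 24 h migration in N2-S with EGF/FGF, chemical added for 24 h. Calcein-AM/Hoechst stained 30 min, high-content imaged; bidirectional fit versus DMSO.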

Experiment [18] in a line: UKN4_HCS_LUHMES_cell_viability: Viability Assessment in the University of Konstanz (UKN) Leist Lab Neurite Outgrowth Assay in human LUHMES cells (UKN4) (AID 2284232). Summed up:
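LUHMES precursors differentiated 2 days, replated at 30000 cells/well without cAMP/GDNF, then compound-treated 24 h. Viability from Hoechst H-33342 and calcein-AM live staining (30 min) by high-content fluorescence imaging; bidirectional fit versus DMSO.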

“And” between values parts separate entries of the source, which are not always exact repeats. Equal values may be shown once. Inconclusive results are not listed. The source made the active and inactive calls. How the source made its calls, unless noted: active means hit-call score of the fitted dose curve at least 0.9, where 1 is the maximum; inactive means score below 0.9.

Tumor necrosis factor (Homo sapiens), sequence (P01375 whole entry, looked up): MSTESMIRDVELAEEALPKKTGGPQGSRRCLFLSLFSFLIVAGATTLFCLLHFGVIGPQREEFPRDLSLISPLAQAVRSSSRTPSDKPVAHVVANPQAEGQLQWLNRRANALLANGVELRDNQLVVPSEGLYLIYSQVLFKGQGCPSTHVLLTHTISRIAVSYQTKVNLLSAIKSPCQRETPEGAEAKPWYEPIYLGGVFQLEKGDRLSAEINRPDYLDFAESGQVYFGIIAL

The term AC50 denotes the concentration giving half of the maximal activity seen. On to `Cc1cccc2c1ccc1ccccc12`, for which the outcome in [1], in experiment [2], in experiment [3], in experiment [4], in [6] and in experiment [7] was inactive. For the same compound, the result in [8] and in [9] was inactive. Further, the AC50 in experiment [5] is 20 µM (active).

For the compound `CN(Cc1cnc2nc(N)nc(N)c2n1)c1ccc(C(=O)N[C@@H](CCC(=O)O)C(=O)O)cc1`, the outcome in experiment [1], in experiment [2], in [10], in [11], in experiment [3] and in experiment [4] was inactive. For the same compound, the compound was called inactive in experiment [12], in experiment [13], in experiment [14], in experiment [5], in [6] and in experiment [7]. Moreover, the result in [8], in [9], in experiment [15] and in experiment [16] was inactive.

Turning to `Cc1ccc(C(=O)c2ccccc2)cc1`, the outcome in [1], in experiment [3], in experiment [4], in [5], in [7] and in [8] was inactive. The AC50 is 31.4 µM (active) in experiment [2], 20 µM (active) in experiment [6] and 20 µM (active) in experiment [9].

On to `CC(C)c1c(C(=O)Nc2ccccc2)c(-c2ccccc2)c(-c2ccc(F)cc2)n1CC[C@@H](O)C[C@@H](O)CC(=O)O`, for which the compound was called inactive in [17]. Besides, the AC50 in experiment [10] was 7.8 µM (active); in [11], 89.6 nM (active); in [12], 12.1 µM (active); in experiment [13], 12.8 µM (active); in [14], 5.15 µM (active).

For `O=S(=O)(O)C(F)(F)C(F)(F)C(F)(F)C(F)(F)C(F)(F)C(F)(F)C(F)(F)C(F)(F)C(F)(F)C(F)(F)F`, the result in experiment [1], in experiment [2], in experiment [3], in experiment [4], in experiment [5] and in experiment [6] was inactive. Moreover, the result in [7], in experiment [8], in [9], in experiment [15] and in [16] was inactive.

As to `CCCCCCCCCCCC`, the AC50 in [15] was 20.2 µM (active) and 20.6 µM (active); in [16] it was 9.41 µM (active) and 9.63 µM (active).

Regarding `O=C(NCc1ncc(C(F)(F)F)cc1Cl)c1c(Cl)cccc1Cl`, the AC50 is 20 µM (active) in experiment [1], 21 µM (active) in experiment [5] and 32.1 µM (active) in [7]. Besides, the outcome in [2], in experiment [3], in [4], in [6], in experiment [8] and in [9] was inactive.

Turning to `O=C(O)CCC(F)(F)C(F)(F)C(F)(F)C(F)(F)C(F)(F)F`, the result in experiment [1], in experiment [2], in experiment [3], in experiment [4], in [5] and in experiment [6] was inactive. The outcome in [7], in experiment [8], in experiment [9], in experiment [15] and in experiment [16] was inactive.

For `Cc1ccc(N=Nc2c(O)ccc3ccccc23)c(C)c1`, the outcome in experiment [1], in [2], in experiment [3], in experiment [4], in [5] and in [6] was inactive. The outcome in [7], in experiment [8] and in experiment [9] was inactive.

Regarding `O=C(CCCN1CCC(O)(c2ccc(Cl)cc2)CC1)c1ccc(F)cc1`, the compound was classed as inactive in [18], in experiment [17] and in experiment [10]. The AC50 is 70.7 µM (active) in experiment [12] and 21.9 µM (active) in experiment [14].

For the compound `Oc1ccc(Cc2ccccc2O)cc1`, the outcome in experiment [15] and in experiment [16] was inactive.

Take `Nc1ccn([C@@H]2O[C@H](CO)[C@@H](O)C2O)c(=O)n1` (stereo not given in full): the call in experiment [18] and in experiment [17] was inactive. The AC50 is 2.74 µM (active) in experiment [10], 0.207 µM (active) in [12] and 10.8 µM (active) in experiment [14].

Consider `Oc1c(Cl)cc(Cl)cc1Sc1cc(Cl)cc(Cl)c1O`, for which the AC50 is 2.92 µM (active) and 2.86 µM (active) in experiment [15]; 1.32 µM (active) and 960 nM (active) in [16].

`CC[N+](CC)(CC)Cc1ccccc1`: the outcome in experiment [1], in experiment [2], in experiment [3], in experiment [4], in experiment [5] and in experiment [6] was inactive. In addition, the outcome in experiment [7], in experiment [8] and in [9] was inactive.
